In all, about 300,000 compounds went through this assay and about 22,000 (7.3%) were called active. Roughly 2% stayed inconclusive and do not appear here. The entries come from a sample that favours actives as a whole. A number with no mark means an inactive call. No stated cut-off is given here; in the data, active means activity score below about -60%; inconclusive means mostly about -28% to -61%; inactive means positive scores.
Assay: Activators via SNCA 5'UTR binding, MLPCN (AID 1814)
Conditions: alpha-synuclein 5'UTR reporter, activators screen; stronger effect = lower value; tested at 7.5 µM

| SMILES | activity score |
| --- | --- |
| COc1ccc(-c2csc(NC(=O)COC(=O)c3ccc(Br)o3)n2)cc1 | -106% (active) |
| Cc1cc(/C=C2/SC(=O)N(CC(=O)OC(C)C)C2=O)c(C)n1C | -159% (active) |
| C=CCN(C(=O)Nc1ccc2c(c1)nc(C)n2C)c1ccccc1 | -71.4% (active) |
| CC(=O)c1sc(N/N=C/c2ccc(C(C)C)cc2)nc1C | -149% (active) |
| COc1cccc(C(=O)Nc2ccc(NC(=O)c3ccco3)cn2)c1 | -135% (active) |
| CC(C)(C)c1ccc(NC(=O)NCc2ccco2)cc1 | -123% (active) |
| Cc1ccc(CSc2nc3[nH]ncc3c(=O)[nH]2)cc1 | -78% (active) |
| O=C(CNC(=O)c1ccccc1F)c1ccc(Br)cc1 | -97.5% (active) |
| Cc1c(C(=O)NC2CCCCC2)oc2ccccc12 | -82.5% (active) |
| CCOC(=O)c1c(C)nc(-c2ccccc2)nc1NC(=O)C(C)C | -83.8% (active) |
| NS(=O)(=O)c1ccccc1NC(=O)c1c(O)c2ccccc2[nH]c1=O | -64.6% (active) |
| Cc1ccc(-n2ncc3c2ncn2nc(-c4ccco4)nc32)c(C)c1 | -88.8% (active) |
| FC(F)(F)c1ccnc(Oc2ccc(C3=NCCS3)cc2)c1 | -169% (active) |
| Cc1ccc(-n2nc3ccc(NC(=O)/C=C/c4ccco4)cc3n2)cc1C | -154% (active) |
| Cc1cccc(N=C2NN=C(c3c[nH]c4ccccc34)CS2)c1 | -102% (active) |
| COc1ccc(-c2nnc(SCC(=O)c3cccs3)o2)c(OC)c1 | -106% (active) |
| Cc1cc(C(=O)COC(=O)CNC(=O)c2ccc(F)cc2)c(C)n1Cc1ccco1 | -113% (active) |
| CCS(=O)(=O)Nc1ccc(C(=O)NCCSc2ccccc2)cc1 | -92.6% (active) |
| Cc1ccc(-c2nn(-c3ccccc3)cc2/C=C2\SC(=S)N(CCCCCC(=O)O)C2=O)o1 | -89.9% (active) |
| CNC(=S)N/N=C/c1ccc(N2CCOCC2)s1 | -100% (active) |
| C=C(C)CSc1nc(N)c2c3c(sc2n1)CCC3 | -152% (active) |
| Cc1ccn2cc(-c3nonc3C)cc2c1 | -128% (active) |

| SMILES | activity score |
| --- | --- |
| O=C(c1cc(-c2cccs2)on1)N1CCCCC1 | -73.9% (active) |
| CCOC(=O)N/N=C/c1cn(Cc2ccccc2Cl)c2ccccc12 | 42.5% |
| CN1CCN(C2Cc3ccc(Cl)cc3Sc3ccc(F)cc32)CC1 (stereo unspecified) | 104% |
| Fc1ccc2nc(Nc3nc4c(s3)CCCC4)sc2c1 | -206% (active) |
| Cc1ccc(NC(=O)c2ccn(C(=O)Nc3ccccc3)n2)c(C)c1 | -69.3% (active) |
| O=C(CSc1ccccn1)Nc1nc2c(ccc3ccccc32)s1 | -63.2% (active) |
| CC1=CC(=C(C#N)c2nc3ccccc3s2)C=C(C)N1c1ccc(F)cc1F | -123% (active) |
| Cc1csc(NC(=S)Nc2cccc(Cl)c2)n1 | -193% (active) |
| COC(=O)c1ccc(/C=N/N2C(C)CCCC2C)cc1 (stereo unspecified) | -172% (active) |
| Oc1ccccc1-c1cc(-c2ccc(Cl)cc2)n[nH]1 | -126% (active) |
| Cc1ccnc(NC(=O)CCNS(=O)(=O)c2ccc(C)c(C)c2)c1 | -87.9% (active) |
| CCOC(=O)C1=C(CN2CCc3ccccc32)NC(=O)NC1c1ccc(Cl)cc1 (stereo unspecified) | 44.8% |
| O=[N+]([O-])c1cc(Br)c(O)c(/C=N/Nc2nc3ccccc3s2)c1 | -87.6% (active) |
| Cc1ccc(-n2c(C)cc(/C=C(\C#N)C(=O)NCC3CCCO3)c2C)cc1 (stereo unspecified) | -133% (active) |
| Nc1c(C(=O)Nc2ccc3c(c2)OCCO3)nnn1Cc1ccccc1 | -194% (active) |
| O=C(Cn1cnc2c(cnn2-c2ccccc2)c1=O)NCc1ccccc1 | -148% (active) |
| CN(C)CCCN(C(=O)c1ccc(S(=O)(=O)N2CCCc3ccccc32)cc1)c1nc2ccc(F)cc2s1 | 74.2% |
| C=CCc1c(C)nc2cc(-c3ccccc3)[nH]n2c1=O | -102% (active) |
| O=C(N/N=C/c1ccc(OCc2ccccc2)cc1)c1ccc(O)cc1 | -70.7% (active) |
| COc1ccc(-n2nnnc2-c2nc3ccccc3s2)cc1 | -77.3% (active) |
| NNc1nc2c(Cl)cccc2s1 | -119% (active) |
| Cc1ccc(-c2nc(-c3ccncc3)no2)c(C)c1 | -108% (active) |

| SMILES | activity score |
| --- | --- |
| CCCCC(O)(CCCC)C(=O)NN(C(=O)CCl)c1ccccc1 | -67.8% (active) |
| COc1ccc(C(=O)Nc2cc(C)c(NC(=O)c3ccccc3OC)cn2)cc1 | -115% (active) |
| Cc1cccc(C(=O)Nc2ccc3c(c2)C(=O)N(CC(C)C)C3=O)c1 | -149% (active) |
| CCOC(=O)c1cccc(NC(=O)c2ccc(F)cc2F)c1 | -127% (active) |
| COc1ccc(NC(=O)CSc2nc(SC)ns2)c(OC)c1 | -118% (active) |
| Cc1ccc(/C=N/NC(=S)NC2CCCCC2)o1 | -135% (active) |
| COc1cc(NC(=O)c2cccs2)ccc1NC(=O)c1ccccc1Cl | -62.1% (active) |
| c1ccc(CCN2CN=C(Nc3nc4ccccc4o3)NC2)cc1 | -174% (active) |
| O=C1/C(=C/c2ccc3c(c2)OCO3)CCC/C1=C\c1ccc2c(c1)OCO2 | -83.5% (active) |
| CC(=O)Oc1ccc(C(=O)Nc2nccs2)cc1 | -98% (active) |
| CCOc1ccc2[nH]c3nc(SCC(=O)NC4CCCC4)nnc3c2c1 | -73.1% (active) |
| COC(=O)c1cn(CC(=O)NCc2cccs2)c2ccccc12 | -111% (active) |
| CCOc1ccc(NS(=O)(=O)c2ccc(C)c(C(N)=O)c2)cc1 | -72.9% (active) |
| COc1ccc(Cn2c(-c3ccc(Cl)cc3)c[n+]3ccccc23)cc1 | -155% (active) |
| CCN1CCN(c2cc3nc(C)n(Cc4ccccc4)c(=O)c3cc2NC(=O)c2ccccc2F)CC1 | 65.1% |
| COc1ccc2nc(NC(=O)c3ccc(Br)s3)sc2c1 | -209% (active) |
| COc1ccc(Nc2cc(=O)oc3ccccc23)cc1 | -97.7% (active) |
| Cn1c(=NC(=O)c2ccco2)sc2cccc(F)c21 | -151% (active) |
| Cc1cccc(OCC(=O)Nc2ccccc2F)c1 | -140% (active) |
| Cc1cccc(NC(=O)c2ccc([N+](=O)[O-])o2)c1 | -159% (active) |
| COc1ccc(/C=N/Nc2nc3ccccc3o2)cc1OC | -162% (active) |
| COc1ccc(C(=O)Nc2ccc(F)cc2F)cc1 | -88.9% (active) |

| SMILES | activity score |
| --- | --- |
| Cc1noc(C)c1CCC(=O)N1CCCC(CO)(Cc2ccccc2)C1 (stereo unspecified) | -110% (active) |
| COc1cccc2sc(Nc3nc(C)c(C(C)=O)s3)nc12 | -179% (active) |
| Cc1nc(-c2ccccc2)sc1C(=O)/C=C/c1ccccc1 | -83.8% (active) |
| Cc1ccc(-c2csc(-c3c[nH]c4ccccc34)n2)cc1 | -164% (active) |
| COc1ccccc1N1CCN(C(=O)CSc2ncnc3c2cnn3-c2ccc(C)c(C)c2)CC1 | -144% (active) |
| Cc1cccc(N=Nc2c(C)[nH]n(-c3ccccc3)c2=O)c1 | -126% (active) |
| Brc1ccc2c(c1)[C@H]1OCC[C@H]1[C@@H](c1cccs1)N2 | 72.2% |
| Oc1oc(-c2ccccc2Br)nc1/C=N/c1ccccn1 | -124% (active) |
| O=C(CN1CCCCCC1)Nc1ccc(Br)cc1Br | -101% (active) |
| CSCc1ccc(C(=O)Nc2cc(C)cc(C)c2)cc1 | -126% (active) |
| O=[N+]([O-])c1cccc(/C=N/Nc2ncc(Br)cn2)c1 | -194% (active) |
| Cc1cc(C(=O)N/N=C/c2ccccc2[N+](=O)[O-])c(C)o1 | -112% (active) |
| C/C(=N\NC(=O)c1nc(C)cc(C)n1)c1ccccc1 | -137% (active) |
| COc1cccc(C(=O)NNC(=O)c2cccc(F)c2)c1 | -79.5% (active) |
| Cc1ccc(Nc2nc(-c3ccc(O)cc3O)cs2)nc1 | -189% (active) |
| CCn1c(=N)n(CC(=O)c2cccc(OC)c2)c2ccccc21 | -124% (active) |
| CC(C)(C)c1ccc(C(=O)NNC(=O)Cc2ccccc2)cc1 | -84.3% (active) |
| Cc1ccc(NC(=O)Nc2nnc(-c3ccncc3)s2)cc1 | -68% (active) |
| O=C1NC(c2ccncc2)Nc2sc3c(c21)CCCC3 (stereo unspecified) | -66.2% (active) |
| N/C(=N\OC(=O)CCC1CCCCC1)c1ccccn1 | -180% (active) |
| CCc1ccc(Oc2coc3cc(OC(=O)c4cc5ccccc5oc4=O)ccc3c2=O)cc1 | -67% (active) |
| Cc1ccc(NC(=S)Nc2ncccc2C)c(C)c1 | -199% (active) |

| SMILES | activity score |
| --- | --- |
| O=C(CSc1nc2ccccc2[nH]1)c1cccs1 | -160% (active) |
| Cc1nn(C)c(Oc2ccccc2)c1[N+](=O)[O-] | -79.9% (active) |
| N#Cc1ccccc1NC(=O)c1ccc2c(c1)OCO2 | -87.9% (active) |
| COc1ccc(C)c(Cn2c(-c3nonc3N)nc3ccccc32)c1 | 76.2% |
| COc1ccc(OCCCn2cccc2/C=C2/C(=N)N3OC(C)=CC3=NC2=O)cc1 | -95.9% (active) |
| Cc1cc(=O)oc2cc(OCC3CC(c4ccccc4Cl)=NO3)ccc12 (stereo unspecified) | -132% (active) |
| CC(C)(C)c1ccc(Oc2ccc(N)cc2)cc1 | 112% |
| Nc1ccc(-c2nnc(-c3ccc(-c4ccccc4)cc3)o2)cc1 | -217% (active) |
| CN(C)c1nc(=Nc2cccc(Cl)c2)ss1 | -64.3% (active) |
| CSc1ccccc1NC(=O)c1cnc2sc(C)cn2c1=O | -129% (active) |
| Cc1ccn(-c2cccc(-n3ccc(C)n3)n2)n1 | -93% (active) |
| COc1ccc(NC(=O)c2c(C)oc3c2CCCC3)cc1 | -64.6% (active) |
| O=[N+]([O-])c1ccccc1S(=O)(=O)Nc1cccc2cccnc12 | 59.9% |
| N/C(=N\OC(=O)CC1CCCCC1)c1ccccc1 | -116% (active) |
| CCC(=C/c1sc2ccc3ccccc3c2[n+]1C)/C=C1\Sc2ccc3ccccc3c2N1C | -122% (active) |
| C=CCn1c(=NC(=O)c2cccs2)sc2cc(NC(C)=O)ccc21 | -164% (active) |
| CN1CCN(NC(=O)Nc2ccc(Br)cc2)CC1 | -64.9% (active) |
| CCOc1cc2[nH]c(=S)n(Cc3ccc(C(=O)N4CCN(C)CC4)cc3)c(=O)c2cc1OCC | 86.1% |

— PubChem BioAssay AID1814 (Broad Institute, 2009)
